According to the supplement of paper PMC6992640:
± gives the standard deviation of the averaged measurements.

Columns and labels:
Experiment in all cases: cell viability (% of vehicle); higher = less cytotoxic
Settings in all cases: 10 µM; 72 h
HCI01 = tested on: HCI01 (cells of a triple-negative basal-like breast cancer xenograft)
HCI03 = tested on: HCI03 (cells of an ER-positive luminal breast cancer xenograft)
HCI09 = tested on: HCI09 (cells of a triple-negative luminal androgen receptor type breast cancer xenograft)
HCI11 = tested on: HCI11 (cells of an ER-positive luminal breast cancer xenograft)
HCI13 = tested on: HCI13 (cells of an ER-positive luminal breast cancer xenograft)
HCI16 = tested on: HCI16 (cells of a triple-negative basal-like breast cancer xenograft)
UCD52 = tested on: UCD52 (cells of a triple-negative basal-like breast cancer xenograft)
WHIM2 = tested on: WHIM2 (cells of a triple-negative basal-like breast cancer xenograft)
WHIM30 = tested on: WHIM30 (cells of a triple-negative basal-like breast cancer xenograft)
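Further: PDX cells carrying CMV promoter-driven luciferase, viability read as total photon flux per second by IVIS imaging following D-luciferin, vehicle control 0.1% DMSO.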

| SMILES | cell viability (HCI01) | cell viability (HCI03) | cell viability (HCI09) | cell viability (HCI11) | cell viability (HCI13) | cell viability (HCI16) | cell viability (UCD52) | cell viability (WHIM2) | cell viability (WHIM30) |
| --- | --- | --- | --- | --- | --- | --- | --- | --- | --- |
| OCC(O)C(O)C(O)CO (stereo unspecified) [Xylitol] | 96.8 ± 14 | 133 | 101 ± 15 | 95.5 | 97 ± 3.2 | 101 | 101 ± 7.7 | 90.3 ± 14 | 83.1 ± 8.9 |
| O=C(O)c1ccccc1 [Benzoic Acid] | 143 ± 20 | 95.6 | 109 ± 25 | 104 | 70.3 ± 10 | 124 | 110 ± 8 | 127 ± 7.8 | 111 ± 15 |
| CC(O)C1C(=O)N2C(C(=O)O)=C(SC3CNC(CNS(N)(=O)=O)C3)C(C)C12.O (stereo unspecified) [Doripenem Hydrate] | 103 ± 1.4 | 91.1 | 95.9 ± 7 | 84.3 | 84.8 ± 5.9 | 95.3 | 89.1 ± 5.5 | 93.6 ± 7.5 | 109 ± 5.1 |
| [I-].[K+] [Potassium Iodide] | 98.5 ± 37 | 134 | 97 ± 8.2 | 97.4 | 169 ± 3.2 | 127 | 102 ± 6.1 | 82 ± 5.4 | 121 ± 7.5 |
| NC(=O)CC[C@H](N)C(=O)O [L-Glutamine] | 85.6 ± 8.7 | 92.8 | 92.2 ± 25 | 87.4 | 101.1 ± 0.78 | 97.3 | 82.9 ± 3.6 | 104 ± 3.9 | 70.6 ± 7.1 |
| O=C(O)CCCN1CCC(OC(c2ccc(Cl)cc2)c2ccccn2)CC1.O=S(=O)(O)c1ccccc1 (stereo unspecified) [Bepotastine Besilate] | 155 ± 45 | 131 | 112 ± 1.6 | 96.6 | 121 ± 6.6 | 128 | 87.6 ± 21 | 87.7 ± 5.1 | 138 ± 10 |
| Cl.c1ccc2c(c1)CCCC2C1=NCCN1 (stereo unspecified) [Tetrahydrozoline HCl] | 114 ± 3.1 | 116 | 97.1 ± 17 | 106 | 86.8 ± 1.9 | 108 | 89.5 ± 2 | 101 ± 21 | 115 ± 2.9 |
| COCC1=C(C(=O)OC(C)OC(=O)OC(C)C)N2C(=O)[C@@H](NC(=O)/C(=N\OC)c3csc(N)n3)[C@H]2SC1 (stereo partly specified) [Cefpodoxime Proxetil] | 106 ± 3.7 | 176 | 102 ± 11 | 103 | 109 ± 18 | 133 | 99.2 ± 12 | 106 ± 3.2 | 105 ± 12 |
| NC(=O)C(CCC(F)(F)F)N(Cc1ccc(-c2ncon2)cc1F)S(=O)(=O)c1ccc(Cl)cc1 (stereo unspecified) | 96 ± 23 | 142 | 67.5 ± 2.2 | 75.5 | 102 ± 16 | 96.7 | 81.58 ± 0.81 | 107.6 ± 0.73 | 124 ± 13 |
| Cc1ncc([N+](=O)[O-])n1CCO [Metronidazole] | 91.9 ± 32 | 135 | 90.8 ± 28 | 89.6 | 104 ± 9 | 133 | 77.3 ± 7.2 | 81 ± 16 | 131 ± 4.7 |
| COc1cc(NC(C)CCCN)c2ncccc2c1.O=P(O)(O)O.O=P(O)(O)O (stereo unspecified) [Primaquine Diphosphate] | 56.3 ± 9.8 | 95.2 | 29.3 ± 9.9 | 49 | 68.2 ± 11 | 116 | 75.7 ± 10 | 70.5 ± 11 | 112 ± 1.8 |
| COC(=O)N=NC=C1C=[N+]([O-])c2ccccc2N1O [Carbadox] | 106 ± 3.1 | 116 | 97.8 ± 8.7 | 107 | 106 ± 28 | 98.8 | 72.3 ± 12 | 96.8 ± 9.7 | 114 ± 9.4 |
| CC1CCc2c(N3CCC(O)CC3)c(F)cc3c(=O)c(C(=O)O)cn1c23 (stereo unspecified) [Nadifloxacin] | 83.8 ± 17 | 122 | 79 ± 2.1 | 93.8 | 103 ± 3.5 | 120 | 77.6 ± 6.6 | 74.2 ± 3.4 | 122 ± 6.2 |
| CC(=O)OCC(=O)NCCCOc1cccc(CN2CCCCC2)c1.Cl [Roxatidine Acetate HCl] | 175 ± 22 | 118 | 121 ± 11 | 120 | 141 ± 22 | 131 | 95.5 ± 9.9 | 106 ± 3.1 | 128 ± 15 |
| COCCCOc1cc(CC(CC(N)C(O)CC(C(=O)NCC(C)(C)C(N)=O)C(C)C)C(C)C)ccc1OC.COCCCOc1cc(CC(CC(N)C(O)CC(C(=O)NCC(C)(C)C(N)=O)C(C)C)C(C)C)ccc1OC.O=C(O)C=CC(=O)O (stereo unspecified) [Aliskiren Hemifumarate] | 117 ± 11 | 157 | 107 ± 8.5 | 97.2 | 107 ± 2.1 | 148 | 108 ± 13 | 123 ± 14 | 140 ± 14 |
| CC(=O)OCC(CCn1cnc2cnc(N)nc21)COC(C)=O [Famciclovir] | 112 ± 17 | 114 | 93.4 ± 4.1 | 96.3 | 123 ± 7.6 | 136 | 85.3 ± 8.4 | 106 ± 7.2 | 114 ± 2.1 |
| CCCC(CCC)C(=O)O.CCCC(CCC)C(=O)[O-].[Na+] [Divalproex Sodium] | 112 ± 1.5 | 116 | 96.4 ± 23 | 111 | 114 ± 41 | 94.5 | 86.1 ± 2.9 | 80.1 ± 16 | 90.4 ± 14 |
| CCCC(CCC)C(=O)[O-].[Na+] [Valproic acid sodium salt (Sodium valproate)] | 190 ± 54 | 154 | 92 ± 18 | 140 | 111 ± 14 | 159 | 158 ± 42 | 105 ± 18 | 192 ± 10 |
| CC(C)=CCCC(C)=CCCC(C)=CCSc1ccccc1C(=O)O [Salirasib] | 69.5 ± 50 | 112 | 95.6 ± 7.4 | 97.9 | 84.5 ± 4.3 | 103 | 95.5 ± 4.6 | 39.5 ± 1.3 | 120 ± 15 |
